ChEMBL document CHEMBL3988442, “University of Dundee, Small-Polar-MMV Screening Library” (2021)

How the values were obtained:
[1] = biological target: T1, Aspartate--tRNA(Asp/Asn) ligase (Mycobacterium tuberculosis (strain ATCC 25618 / H37Rv)) (UniProt P9WFW3); assay: Assay for Asp RNA synthetase-1 from Mycobacterium tuberculosis; assay type: functional; design: scale not given: direction of the effect not stated beside the values; conditions: 30 µM; also: in the data most compounds retested in dose-response had high values
T1 sequence (whole entry): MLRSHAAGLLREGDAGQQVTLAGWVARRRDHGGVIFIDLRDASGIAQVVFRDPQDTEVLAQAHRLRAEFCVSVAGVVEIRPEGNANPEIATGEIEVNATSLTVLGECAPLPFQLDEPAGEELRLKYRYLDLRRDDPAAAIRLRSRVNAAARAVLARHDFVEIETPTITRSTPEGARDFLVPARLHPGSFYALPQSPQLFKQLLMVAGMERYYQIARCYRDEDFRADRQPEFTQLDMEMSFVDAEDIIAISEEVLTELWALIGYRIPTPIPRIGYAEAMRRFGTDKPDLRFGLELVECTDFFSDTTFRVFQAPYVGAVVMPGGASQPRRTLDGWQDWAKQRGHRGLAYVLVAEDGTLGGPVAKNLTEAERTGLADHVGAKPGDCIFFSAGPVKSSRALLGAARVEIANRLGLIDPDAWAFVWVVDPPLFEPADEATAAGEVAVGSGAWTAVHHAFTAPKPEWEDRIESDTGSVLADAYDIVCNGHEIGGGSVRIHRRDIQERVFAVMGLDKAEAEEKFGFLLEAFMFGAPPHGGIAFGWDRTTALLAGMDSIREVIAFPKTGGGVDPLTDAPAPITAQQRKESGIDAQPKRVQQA

[2] = biological target: Shiga toxin 2 (Escherichia coli O157:H7) (UniProt P09385+P09386); assay: E. coli 0.157:H7 Shiga Toxin SOP - stx2 screening assay; assay type: functional; design: scale not given: direction of the effect not stated beside the values; conditions: 30 µM

| SMILES | Percent Effect [1] | Percent Effect [2] |
| --- | --- | --- |
| O=C1CC2(CCN(CC3CCOC3)CC2)CN1Cc1cc(F)cc(F)c1 (stereo not given) | -4.88% | 2.13% |
| CC(=O)NCCNC(=O)N(C)Cc1ccc2c(c1)OCCO2 | -4.52% | 15.2% |
| O=C(C1CC1)N1CC[C@H](O)[C@@H]1Cc1ccccc1 | -2% | 1.84% |
| O=C1CC(c2cccnc2)c2c(c(C(=O)O)cn2-c2ccccc2)N1 (stereo not given) | 4.82% | -6.55% |
| CC(=O)c1cccc(NC(=O)Cn2cc(I)cn2)c1 | 6.41% | -55.6% |
| O=C(c1ccc(-n2ccnc2)nc1)N1CCCC(n2cccn2)C1 (stereo not given) | -4.43% | 28.7% |
| CC(c1ccccc1)n1c(SCC(=O)O)nnc1-c1ccccc1Cl (stereo not given) | 1% | 2.71% |
| CCS(=O)(=O)N1Cc2nccn2CC(Cn2nc(C)nc2C)C1 (stereo not given) | 0.776% | 6.38% |
| Cc1ccc(NC(=O)NC(C)c2nc[nH]n2)cc1 (stereo not given) | 4.39% | 5.92% |
| Cc1nn(C)c2cnn(C(C)C(=O)NCc3cccnc3)c12 (stereo not given) | -7.38% | -21.6% |
| O=C(c1cc(Cl)c2c(c1)OCO2)N1CCN(c2ccccn2)CC1 | -0.949% | 18.3% |
| COc1cc(OC)c(C2Nc3cc(Cl)ccc3C3=NCCN32)cc1OC (stereo not given) | -6.02% | -48.2% |
| O=C(CCn1ccccc1=O)Nc1ccc(I)cc1 | 8.05% | -26.1% |
| CCCn1nc2c(cc1=O)CN(CCCN1CCCC1=O)CC2 | 10.1% | 12.4% |
| COc1ccc(COCC(O)CNC(=O)c2cnc(C)cn2)cc1 (stereo not given) | 0.509% | -32.5% |
| Cc1nccn1-c1cc(CNC(=O)c2ccccn2)ccn1 | 8.28% | -3.43% |
| O=C(N1CCCC1)N1CCN(CC2CC2)c2ncccc2C1 | 3.25% | -4.59% |
| COCC(=O)NC1CC2(CCN(Cc3ccco3)CC2)c2ccccc21 (stereo not given) | 5.52% | -5.13% |
| O=C(NCC1CC1)[C@H]1C[C@@H]2CN(S(=O)(=O)Cc3ccccc3)C[C@H]1O2 | 4.1% | -14.6% |
| CN(C)CCN1CCO[C@@H]2CN(C(=O)c3cccs3)CC[C@@H]2C1 | 0.229% | 4.93% |
| CCN(CC)Cc1cn2c(n1)CN(C(=O)c1cc(C)on1)CC2 | 3.22% | 2.01% |
| Cc1nnc(NCC2(c3ccc(Cl)cc3Cl)CCOCC2)c(C#N)c1C | 1.93% | -16.4% |

| SMILES | Percent Effect [1] | Percent Effect [2] |
| --- | --- | --- |
| COc1ccc(C(=O)N2C[C@@H](CN3CCOCC3)[C@@H](CO)C2)c(C)c1 | -0.54% | 2.18% |
| c1csc(-c2nc(CN3CCCC3Cn3cncn3)co2)c1 (stereo not given) | 3.68% | -0.336% |
| COC(=O)C(NC(=O)c1ccco1)c1cc(F)ccc1F (stereo not given) | -3.92% | 7.37% |
| Cc1nc(C)n(CC2CCCN2CC(=O)Nc2ccnn2C(C)C)n1 (stereo not given) | -1.15% | 23.4% |
| Cc1cc(S(=O)(=O)NCc2cccc(C(=O)N3CCCC3)c2)c(C)s1 | 2.16% | 5.68% |
| CC(C)(C)c1nc(CN(Cc2cccs2)C2CCS(=O)(=O)C2)no1 (stereo not given) | 1.32% | 24.2% |
| COC(=O)c1cc(OCC2CCC2)cc(C(=O)N[C@H]2CC[C@H](O)CC2)c1 | 9.23% | -30.2% |
| Cc1ccc(CNC(=O)NCc2cccnc2N(C)C)s1 | -3.67% | 1.79% |
| CCc1n[nH]c(C2CN(C(=O)Cn3ccccc3=O)CCO2)n1 (stereo not given) | 0.8% | -58% |
| O=C(Cn1ccc2sccc2c1=O)NCc1ccc2c(c1)OCO2 | 0.0437% | -8.21% |
| COc1ccc2c(c1)C1(CCN(Cc3ccoc3)CC1)N(C)CC2 | 0.685% | -9.8% |
| Cc1cnn(CC2CN(Cc3cccc(OCC(N)=O)c3)CCO2)c1 (stereo not given) | -5.07% | 8.76% |
| CCc1cnc(N2CC3(CCN(C(=O)c4ccoc4)C3)C2)nc1 | -4.49% | -30.6% |
| COCC1CC2(CCN(C(=O)c3ccc(OC)c(Cl)c3)CC2)CO1 (stereo not given) | 0.918% | -4.71% |
| CCc1ncnc2c1CCN(Cc1ccc(OC)cc1)CC2 | -0.259% | -28% |
| Cc1noc(C)c1CCC(=O)N1CCN(CCn2cncn2)CC1 | 6.07% | -7.17% |
| CC(C)(C)c1cc(CN2CC[C@@H](NC(=O)c3cccnc3)[C@H](O)C2)n[nH]1 | -4.62% | 14.9% |
| Cc1noc(NC(=O)c2ccc(C)c(F)c2)n1 | -11.1% | -3.27% |
| Cc1cc(C)c2nc(CN3CC[C@@H](O)C3)cc(O)c2c1 | 3.16% | 7.54% |
| CCS(=O)(=O)NC[C@]12COC[C@H]1CN(Cc1cccc(OC)c1)C2 | 0.596% | 1.39% |
| CS(=O)(=O)N1C[C@@H]2CC[C@H](C1)N(Cc1cscn1)C2=O | 0.593% | -13.6% |
| Cc1ccc(OCC(=O)NCC(C)C)nc1 | -3.37% | -28.9% |

| SMILES | Percent Effect [1] | Percent Effect [2] |
| --- | --- | --- |
| COC(=O)CCc1c(C)nn(-c2nc(C)cc(=O)[nH]2)c1C | -5.2% | -12.7% |
| O=C(NCc1cc[nH]n1)NCC(O)COc1cccc(F)c1 (stereo not given) | 1.72% | -40% |
| CN(Cc1cnn(C)c1)C(=O)NC1CCC(O)CC1 (stereo not given) | -5.01% | 12% |
| CCOc1ncccc1C(=O)N1CCCC(c2nccn2CCOC)C1 (stereo not given) | -4.25% | -0.308% |
| Cc1cc(C(=O)NCc2ccc(N3CCCC(C(N)=O)C3)cc2)no1 (stereo not given) | -6.8% | -3.03% |
| CC(C)n1ccnc1C1CCN(C(=O)c2ccccc2)CC1 | -4.71% | 12.4% |
| CN(Cc1ccsc1)C(=O)CS(=O)(=O)Cc1ccc(Cl)c(Cl)c1 | 3.95% | 41.2% |
| CC(C)C1CN(c2ncc(F)cn2)CCC(=O)N1Cc1ccc(F)cc1 (stereo not given) | 1.56% | -4.93% |
| Cc1nc(CN2C(=O)C[C@@H]3[C@@H]2CCN3C(=O)C2CCOCC2)cs1 | -2.3% | -52.6% |
| CCn1ccnc1CN1CCN(CC(O)Cn2cccn2)CC1 (stereo not given) | -1.83% | -31.5% |
| CC(C)n1c(C2CCCN(CCS(C)(=O)=O)C2)nc2ccccc21 (stereo not given) | 0.943% | 17.6% |
| CC(C)c1nccn1-c1cccc(C2CCN(C)CC2)n1 | -1.47% | -33.7% |
| Cc1nn(C)c(N2CCOCC2)c1CNC1CCc2cc(F)ccc21 (stereo not given) | -1.16% | -5.02% |
| CC(C)(O)C1CCN(C(=O)Nc2nc(-c3ccccc3)ns2)CC1 | 1.51% | -6.7% |
| CCC(CC)C(CNC(=O)Nc1ccc(C)cc1)N1CCOCC1 (stereo not given) | -1.91% | -3.64% |
| Cc1nc(N2CCN(C(=O)c3ccccc3)CC2)c2c(n1)c(C)nn2C | -3.51% | -31% |
| O=C(CCc1cscn1)N1CCCC(c2ccn[nH]2)C1 (stereo not given) | -1.82% | 5.88% |
| CCn1cc(NC(=O)NCC(c2cccs2)N(C)C)cn1 (stereo not given) | -1.06% | 24.9% |
| CCc1cc(O)nc(C2CCCN2C(=O)c2cccnc2)n1 (stereo not given) | 2.54% | 2.33% |
| Cc1nn(CC(C)C)c(N(C)C)c1CNCc1cccnc1N(C)C | 0.161% | 24.5% |
| CC(O)CN1CCC(CNCc2ccccc2Br)CC1 (stereo not given) | 1.21% | -20.4% |
| CC(CN1CCC2(CC1)c1nc[nH]c1CCN2S(C)(=O)=O)C(F)(F)F (stereo not given) | 2.76% | 4.49% |

| SMILES | Percent Effect [1] | Percent Effect [2] |
| --- | --- | --- |
| CC(=O)Nc1nc(C(=O)N2CCCC(n3nc(C)cc3C)C2)cs1 (stereo not given) | -0.815% | 10.8% |
| O=C(c1ccc2c(c1)COC2)N1CCN(CC2CC2)CC1 | -0.514% | -1.4% |
| Cc1cc(C(F)(F)F)c2c(C3CCN(S(=O)(=O)N(C)C)CC3)noc2n1 | 7.31% | 0.93% |
| O=C(NCCO)c1ccn(-c2ccc3ccccn23)n1 | 2.94% | -37% |
| Cc1ccc(-c2nc(CN3CCCC3Cn3cc(C)cn3)no2)cc1 (stereo not given) | 1.48% | -24.5% |
| COc1ccc(C(=O)NCC(c2cccn2C)N2CCCC2)c(OC)c1 (stereo not given) | -4.85% | -22.3% |
| Clc1ccc2oc(C3CCN(Cc4cccnc4)CC3)nc2c1 | 1.26% | -46.7% |
| CN(Cc1nc(C2CC2)no1)C1CCCN(c2cccnn2)C1 (stereo not given) | -4.8% | 0.986% |
| Cc1cccc(NC(=O)CNC(=O)Cn2ncc(Cl)c(Cl)c2=O)c1C | 9.53% | -21.2% |
| Cc1nc(CN2CCCC(NCCOc3ccccc3)C2)no1 (stereo not given) | -8.02% | -0.215% |
| O=C(c1ccc[nH]1)N1C[C@H]2CN(Cc3cccc(F)c3)C(=O)[C@H]2C1 | 0.565% | -9.53% |
| CCCC(C)CN1CCC(n2cc(CCCO)nn2)CC1 (stereo not given) | 1.56% | -23.7% |
| CCC(CC)c1cc(CNC(=O)N2CCOCC2CC)on1 (stereo not given) | -2.19% | 9.7% |
| Cc1nc(O)c2nnn(C[C@H]3CCCN3C(=O)CCC3CCCC3)c2n1 | 2.01% | 13% |
| Cc1noc(C)c1CN1C(=O)[C@H]2CC[C@@H]1CN(Cc1cccnc1N)C2 | 3.56% | -24.1% |
| c1ccc(-c2cc(CN3CCC(c4ccn[nH]4)CC3)on2)cc1 | 2.46% | -49.6% |
| Cc1nc(CN2CCO[C@@H]3CN(C(=O)NC(C)C)CC[C@@H]3C2)cs1 | 3.49% | -4.73% |
| O=C1CC(c2cccc(O)c2)c2sc(C(=O)O)c(-c3ccccc3)c2N1 (stereo not given) | -3.78% | -24.7% |
| CN(C)C(=O)CC1CC2(CCNCC2)c2cc(F)ccc21 (stereo not given) | 2.15% | 1.21% |
